Source: PubChem BioAssay
A selection: hits, their analogues and other compounds. The true share with any hit is near 2.9%.
PAFAH1B3 inh – PAFAH1B3 enzyme inhibitors, primary screen, biochemical, fluorescence polarization, human | Platelet-activating factor acetylhydrolase IB subunit alpha1 (Homo sapiens), Q15102 | recombinant PAFAH1B3, FP-rhodamine probe | inhibition, % at 3.39 µM | 0.28% of 340,000 active | AID 492972, 2010;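 active = inhibition above the screen-wide average of all tested compounds plus 3 SD, cut at about 25% in these data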;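 also: 0% = enzyme with DMSO only and 100% = wells lacking PAFAH1B3 protein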
pPAFAH inh – pPAFAH enzyme inhibitors, primary screen, biochemical, fluorescence polarization, human | AID 463082, 2010 | 1.5% of 330,000 active | Platelet-activating factor acetylhydrolase (Homo sapiens), Q13093 | recombinant pPAFAH, FP-rhodamine probe fluorescence polarization | inhibition, % at 3.39 µM;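 active = inhibition above the mean inhibition across the screen plus 3 SD, cut at about 25% in these data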;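 also: inhibitors block binding of the rhodamine activity-based probe so polarization drops; 0% = enzyme with DMSO and 100% = wells lacking pPAFAH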
Target sequence (Q13093 whole entry, looked up): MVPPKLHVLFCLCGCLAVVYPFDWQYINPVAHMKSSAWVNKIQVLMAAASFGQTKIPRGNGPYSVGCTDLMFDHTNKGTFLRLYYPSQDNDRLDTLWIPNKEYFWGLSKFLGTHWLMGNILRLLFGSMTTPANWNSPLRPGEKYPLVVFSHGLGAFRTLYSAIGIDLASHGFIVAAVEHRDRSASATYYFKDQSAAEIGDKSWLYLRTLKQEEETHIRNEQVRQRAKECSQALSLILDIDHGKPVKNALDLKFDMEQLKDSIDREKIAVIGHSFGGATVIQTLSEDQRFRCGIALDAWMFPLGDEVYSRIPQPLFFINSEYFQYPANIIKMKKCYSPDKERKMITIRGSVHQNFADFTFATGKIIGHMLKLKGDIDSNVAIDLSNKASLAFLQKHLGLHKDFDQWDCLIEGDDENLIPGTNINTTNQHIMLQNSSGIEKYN
LYPLA2 inh – LYPLA2 inhibitors, primary screen, counter-screen for PME1 inhibitor project, biochemical, fluorescence polarization, FP-Rh probe ABPP; Acyl-protein thioesterase 2 (Homo sapiens), O95372; recombinant LYPLA2; inhibition, % at 5.9 µM; 0.38% of 320,000 active; AID 2177, 2009;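 active = inhibition above the screen-wide mean plus 3 SD, limit set per campaign, cut at about 26% in these data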;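 also: 0% = LYPLA2 with DMSO and 100% = wells lacking LYPLA2 enzyme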
PAFAH1B2 inh – PAFAH1B2 enzyme inhibitors, primary screen, biochemical, fluorescence polarization, human | Platelet-activating factor acetylhydrolase IB subunit alpha2 (Homo sapiens), P68402 | recombinant PAFAH1B2, FP-rhodamine activity probe | inhibition, % at 3.39 µM | 1.2% of 340,000 active | AID 492953, 2010;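 active = inhibition above the mean of all tested compounds plus 3 SD, cut at about 24% in these data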;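 also: 0% = enzyme with DMSO and 100% = wells lacking PAFAH1B2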
PAFAH2 FP inh – PAFAH2 enzyme inhibitors, primary screen, biochemical, fluorescence polarization, human | recombinant PAFAH2, FP-rhodamine activity probe | inhibition, % at 3.39 µM | AID 492956, 2010 | 0.99% of 340,000 active;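 active = inhibition above the mean over all tested compounds plus 3 SD, cut at about 30% in these data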;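 also: inhibitors block probe labeling of enzyme so polarization drops; 0% = enzyme with DMSO and 100% = wells lacking PAFAH2 protein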
LYPLA1 inh – LYPLA1 inhibitors, primary screen, counter-screen for PME1 inhibitor project, biochemical, fluorescence polarization, FP-Rh probe ABPP; Acyl-protein thioesterase 1 (Homo sapiens), O75608; recombinant LYPLA1; inhibition, % at 5.9 µM; 0.16% of 320,000 active; AID 2174, 2009;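 active = inhibition above the mean of all tested compounds plus 3 SD, set per campaign, cut at about 14% in these data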;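 also: inhibitors block serine hydrolase probe labeling of LYPLA1 so polarization falls; 0% = enzyme with DMSO and 100% = wells lacking LYPLA1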
Target sequence (O75608 whole entry, looked up): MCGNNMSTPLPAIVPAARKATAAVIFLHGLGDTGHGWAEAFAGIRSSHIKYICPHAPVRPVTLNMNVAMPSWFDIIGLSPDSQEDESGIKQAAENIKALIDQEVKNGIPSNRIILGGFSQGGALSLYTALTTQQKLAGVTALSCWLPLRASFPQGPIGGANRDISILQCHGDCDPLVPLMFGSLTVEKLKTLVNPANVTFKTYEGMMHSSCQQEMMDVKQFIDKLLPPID
LYPLA2 conf – LYPLA2 inhibitors, retest, confirmation, counter-screen for PME1 inhibitor project, biochemical, fluorescence polarization, FP-Rh probe ABPP; shares compounds with LYPLA2 inh; recombinant LYPLA2; inhibition, % at 5.9 µM; 72% of 1,100 active;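 active = mean inhibition across replicates above the hit cutoff set in the primary screen, cut at about 26% in these data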;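 also: blocked labeling of the enzyme by serine hydrolase FP-Rh probe lowers polarization; 0% = enzyme with DMSO and 100% = wells lacking LYPLA2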
An asterisk follows results filed as active.

Cc1ncc([N+](=O)[O-])n1CC(=O)Nc1ccccc1F was read as PAFAH1B3 inh 3, pPAFAH inh 1, LYPLA2 inh 28*, PAFAH1B2 inh 4, PAFAH2 FP inh 1, LYPLA1 inh -1 and LYPLA2 conf 27*.
For O=[N+]([O-])c1ccccc1OCC(O)CN1CCN(CC(O)COc2ccccc2[N+](=O)[O-])CC1 (stereo unspecified) the results were PAFAH1B3 inh 9, pPAFAH inh -3, LYPLA2 inh 44*, PAFAH1B2 inh -2, PAFAH2 FP inh 5, LYPLA1 inh 0 and LYPLA2 conf 49*.
O=C(/C=C/c1ccc([N+](=O)[O-])cc1)N1CCN(Cc2ccccc2)CC1 was read as PAFAH1B3 inh 5, pPAFAH inh 0, LYPLA2 inh 32*, PAFAH1B2 inh 8, PAFAH2 FP inh 1, LYPLA1 inh 5 and LYPLA2 conf 39*.
COc1ccc(N2CCN(C(=O)CSc3ccc([N+](=O)[O-])cc3)CC2)cc1 was read as PAFAH1B3 inh -2, pPAFAH inh -3, LYPLA2 inh 54*, PAFAH1B2 inh 1, PAFAH2 FP inh 6, LYPLA1 inh 2 and LYPLA2 conf 49*.
`COc1ccccc1C(=O)C1CCCN(C(=O)c2ccc3c(c2)OCCO3)C1` (stereo unspecified) gave PAFAH1B3 inh 2, pPAFAH inh 1, LYPLA2 inh 43*, PAFAH1B2 inh -2, PAFAH2 FP inh -6, LYPLA1 inh 6 and LYPLA2 conf 5.
For O=C(O)C1CC=CCC1C(=O)Nc1ccccc1 (stereo unspecified) the results were PAFAH1B3 inh 5, pPAFAH inh 3, LYPLA2 inh -4, PAFAH1B2 inh -4, PAFAH2 FP inh 4 and LYPLA1 inh 0.
COc1cc(/C=C2\SC(=O)N(CC(=O)Nc3ccccc3F)C2=O)cc(Cl)c1O was read as PAFAH1B3 inh 7, pPAFAH inh -1, LYPLA2 inh 51*, PAFAH1B2 inh 2, PAFAH2 FP inh 18, LYPLA1 inh 1 and LYPLA2 conf 61*.
Screening O=C(COc1ccccc1[N+](=O)[O-])Nc1cccc(S(=O)(=O)NC2=NCCCCC2)c1 returned PAFAH1B3 inh 4, pPAFAH inh 7, LYPLA2 inh 0, PAFAH1B2 inh 7, PAFAH2 FP inh 8 and LYPLA1 inh 2.
Screening CC(=O)c1c(C)[nH]c(C(=O)COC(=O)CN(C)S(=O)(=O)c2ccc(Cl)cc2)c1C returned PAFAH1B3 inh 0, pPAFAH inh 5, LYPLA2 inh 35*, PAFAH1B2 inh 8, PAFAH2 FP inh 0, LYPLA1 inh 3 and LYPLA2 conf 21.
`CC(=O)c1cccc(S(=O)(=O)N(C)C2CCN(C)CC2)c1` gave PAFAH1B3 inh 7, pPAFAH inh -2, LYPLA2 inh 5, PAFAH1B2 inh 4, PAFAH2 FP inh -5 and LYPLA1 inh 0.
For O=c1c2ccccc2nc(SCc2ccc([N+](=O)[O-])cc2)n1-c1ccccc1 the results were PAFAH1B3 inh -4, pPAFAH inh 0, LYPLA2 inh -11, PAFAH1B2 inh 1, PAFAH2 FP inh 4 and LYPLA1 inh 1.
For O=C1c2ccccc2C2(c3ccc(F)cc3)NCCN12 (stereo unspecified) the results were PAFAH1B3 inh 2, pPAFAH inh -2, LYPLA2 inh 5, PAFAH1B2 inh 2, PAFAH2 FP inh 3 and LYPLA1 inh -1.
For COc1ccccc1NC(=O)Cn1ncc2c1-c1ccccc1OC2 the results were PAFAH1B3 inh 7, pPAFAH inh -6, LYPLA2 inh 5, PAFAH1B2 inh -2, PAFAH2 FP inh -3 and LYPLA1 inh -3.
Screening O=C(c1ccc(N2CCN(C(=O)c3ccc(F)c(F)c3)CC2)cc1)c1cccc(F)c1 returned PAFAH1B3 inh -1, pPAFAH inh -1, LYPLA2 inh 32*, PAFAH1B2 inh 6, PAFAH2 FP inh -4, LYPLA1 inh -4 and LYPLA2 conf 33*.
Screening COc1cccc(NC(=O)CNS(=O)(=O)c2ccc3nc(C)sc3c2)c1 returned PAFAH1B3 inh -10, pPAFAH inh 3, LYPLA2 inh -3, PAFAH1B2 inh 3, PAFAH2 FP inh 8 and LYPLA1 inh 7.
O=C(Nc1ccc(N2CCN(C(=O)c3ccc(Cl)cc3)CC2)cc1)c1cccnc1 was read as PAFAH1B3 inh 0, pPAFAH inh 7, LYPLA2 inh 48*, PAFAH1B2 inh 0, PAFAH2 FP inh 1, LYPLA1 inh 5 and LYPLA2 conf 41*.
COc1ccc(/C=C/C(=O)CCC(=O)O)cc1 was read as PAFAH1B3 inh 4, pPAFAH inh 0, LYPLA2 inh 1, PAFAH1B2 inh 7, PAFAH2 FP inh 3 and LYPLA1 inh 2.
`CCc1ccc(N2CSC3=C(C#N)C(c4cccs4)CC(=O)N3C2)cc1` (stereo unspecified) gave PAFAH1B3 inh 6, pPAFAH inh 24, LYPLA2 inh 9, PAFAH1B2 inh 6, PAFAH2 FP inh 19 and LYPLA1 inh 1.
`CC(=O)N1C(c2ccccc2)CC(=O)OC1c1ccc2c(c1)OCO2` (stereo unspecified) gave PAFAH1B3 inh -1, pPAFAH inh -4, LYPLA2 inh 3, PAFAH1B2 inh -4, PAFAH2 FP inh 1 and LYPLA1 inh 1.
`O=C(Nc1ncccc1O)c1cccc(S(=O)(=O)N2CCc3ccccc32)c1` gave PAFAH1B3 inh -5, pPAFAH inh 5, LYPLA2 inh 27*, PAFAH1B2 inh 48*, PAFAH2 FP inh 34*, LYPLA1 inh -1 and LYPLA2 conf -5.
For CC1CN(c2ccc(Cl)cc2)c2nc3c(c(=O)[nH]c(=O)n3C)n2C1 (stereo unspecified) the results were PAFAH1B3 inh 8, PAFAH1B2 inh -2 and PAFAH2 FP inh 1.
`O=C(c1ccc(CNS(=O)(=O)c2ccccc2)cc1)N1CCN(Cc2ccccc2)CC1` gave PAFAH1B3 inh 13, pPAFAH inh 6, LYPLA2 inh 33*, PAFAH1B2 inh 1, PAFAH2 FP inh 9, LYPLA1 inh 0 and LYPLA2 conf 32*.
